# Experimental data: the supplement of paper PMC12282887
# ± gives the standard deviation of the averaged measurements.
# Assays:
# Test in all cases: promoter activity interaction Z-score (Lux/OD deviation from empty-vector control); higher = stronger promoter induction by the compound
# [1] = system: E. coli BW25113 acrABp lux reporter
# Summary of the method: (§1)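 E. coli BW25113 luxCDABE reporter strains grew at 37°C in 40 µl LB Lennox in 384-well plates, with OD600 and luminescence read every 30 min for 12 h. After integration over 0–8 h for wild type or 1–9 h for deletion strains, wells under 10% of the median growth value were removed. Each score is the Z-transformed residual of growth-normalised luminescence fitted against a control.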
# [2] = system: E. coli BW25113 micFp lux reporter
# Summary of the method: as §1
# [3] = system: E. coli BW25113 ompFp lux reporter
# Summary of the method: as §1
# [4] = system: E. coli BW25113 robp lux reporter
# Summary of the method: as §1
# [5] = 0.29 µg/ml, genetic background: wild type
# [6] = 0.29 µg/ml, genetic background: ΔmarA
# [7] = 0.29 µg/ml, genetic background: Δrob
# [8] = 0.29 µg/ml, genetic background: ΔsoxS
# [9] = 0.58 µg/ml, genetic background: wild type
# [10] = 0.58 µg/ml, genetic background: ΔmarA
# [11] = 0.58 µg/ml, genetic background: Δrob
# [12] = 0.58 µg/ml, genetic background: ΔsoxS
# [13] = 1.2 µg/ml, genetic background: wild type
# [14] = 1.2 µg/ml, genetic background: ΔmarA
# [15] = 1.2 µg/ml, genetic background: Δrob
# [16] = 1.2 µg/ml, genetic background: ΔsoxS
# [17] = 2.3 µg/ml, genetic background: wild type
# [18] = 2.3 µg/ml, genetic background: ΔmarA
# [19] = 2.3 µg/ml, genetic background: Δrob
# [20] = 2.3 µg/ml, genetic background: ΔsoxS
smiles,measurement,setting,value
COc1cccc2c1C(=O)c1c(O)c3c(c(O)c1C2=O)C[C@@](O)(C(=O)CO)C[C@@H]3O[C@H]1C[C@H](N)[C@H](O)[C@H](C)O1 [Doxorubicin],promoter activity interaction Z-score,[1]; [5],0.264 ± 0.31
same,promoter activity interaction Z-score,[1]; [6],-0.773 ± 0.32
same,promoter activity interaction Z-score,[1]; [7],-0.101 ± 0.29
same,promoter activity interaction Z-score,[1]; [8],-0.227 ± 0.054
same,promoter activity interaction Z-score,[1]; [9],-0.00519 ± 0.22
same,promoter activity interaction Z-score,[1]; [10],-0.484 ± 0.49
same,promoter activity interaction Z-score,[1]; [11],0.115 ± 0.14
same,promoter activity interaction Z-score,[1]; [12],0.371 ± 0.49
same,promoter activity interaction Z-score,[1]; [13],0.261 ± 0.022
same,promoter activity interaction Z-score,[1]; [14],-0.464 ± 0.4
same,promoter activity interaction Z-score,[1]; [15],-0.135 ± 0.15
same,promoter activity interaction Z-score,[1]; [16],0.0497 ± 0.23
same,promoter activity interaction Z-score,[1]; [17],0.546 ± 0.062
same,promoter activity interaction Z-score,[1]; [18],-0.437 ± 0.036
same,promoter activity interaction Z-score,[1]; [19],6.35e-05 ± 0.4
same,promoter activity interaction Z-score,[1]; [20],0.827 ± 0.68
same,promoter activity interaction Z-score,[2]; [5],0.258 ± 0.51
same,promoter activity interaction Z-score,[2]; [6],0.00982 ± 0.04
same,promoter activity interaction Z-score,[2]; [7],-0.233 ± 0.1
same,promoter activity interaction Z-score,[2]; [8],-0.236 ± 0.048
same,promoter activity interaction Z-score,[2]; [9],-0.041 ± 0.36
same,promoter activity interaction Z-score,[2]; [10],0.043 ± 0.035
same,promoter activity interaction Z-score,[2]; [11],-0.0843 ± 0.009
same,promoter activity interaction Z-score,[2]; [12],0.253 ± 0.04
same,promoter activity interaction Z-score,[2]; [13],-0.0305 ± 0.051
same,promoter activity interaction Z-score,[2]; [14],-0.0475 ± 0.075
same,promoter activity interaction Z-score,[2]; [15],-0.046 ± 0.01
same,promoter activity interaction Z-score,[2]; [16],-0.0734 ± 0.14
same,promoter activity interaction Z-score,[2]; [17],-0.114 ± 0.2
same,promoter activity interaction Z-score,[2]; [18],-0.105 ± 0.05
same,promoter activity interaction Z-score,[2]; [19],-0.179 ± 0.24
same,promoter activity interaction Z-score,[2]; [20],0.5393 ± 0.002
same,promoter activity interaction Z-score,[3]; [5],0.731 ± 0.14
same,promoter activity interaction Z-score,[3]; [6],0.137 ± 0.52
same,promoter activity interaction Z-score,[3]; [7],0.0129 ± 0.29
same,promoter activity interaction Z-score,[3]; [8],0.416 ± 0.18
same,promoter activity interaction Z-score,[3]; [9],0.4996 ± 0.0037
same,promoter activity interaction Z-score,[3]; [10],0.465 ± 0.3
same,promoter activity interaction Z-score,[3]; [11],0.853 ± 0.58
same,promoter activity interaction Z-score,[3]; [12],0.476 ± 0.015
same,promoter activity interaction Z-score,[3]; [13],0.149 ± 0.086
same,promoter activity interaction Z-score,[3]; [14],0.206 ± 0.067
same,promoter activity interaction Z-score,[3]; [15],0.0157 ± 0.25
same,promoter activity interaction Z-score,[3]; [16],0.0237 ± 0.37
same,promoter activity interaction Z-score,[3]; [17],0.745 ± 0.73
same,promoter activity interaction Z-score,[3]; [18],0.961 ± 0.018
same,promoter activity interaction Z-score,[3]; [19],0.674 ± 0.97
same,promoter activity interaction Z-score,[3]; [20],1.34 ± 0.69
same,promoter activity interaction Z-score,[4]; [5],1.18 ± 0.82
same,promoter activity interaction Z-score,[4]; [6],-0.24 ± 0.58
same,promoter activity interaction Z-score,[4]; [7],0.206 ± 0.23
same,promoter activity interaction Z-score,[4]; [8],0.239 ± 0.22
same,promoter activity interaction Z-score,[4]; [9],0.596 ± 0.27
same,promoter activity interaction Z-score,[4]; [10],0.16 ± 0.16
same,promoter activity interaction Z-score,[4]; [11],0.385 ± 0.43
same,promoter activity interaction Z-score,[4]; [12],0.541 ± 0.27
same,promoter activity interaction Z-score,[4]; [13],0.714 ± 0.13
same,promoter activity interaction Z-score,[4]; [14],-0.447 ± 0.99
same,promoter activity interaction Z-score,[4]; [15],0.329 ± 0.74
same,promoter activity interaction Z-score,[4]; [16],0.0896 ± 0.043
